Source: paper PMC5540273 (PLoS ONE, 2017)

Columns and labels:
Details in all cases: concentration: 1 μM, replicates: in singlicate; n = 1
MINK = tested on: T1, MINK
T1 construct: gene MINK1

MKK7 = tested on: MKK7
MKNK1 = tested on: MKNK1
MKNK2 = tested on: MKNK2
MLCK = tested on: T2, MLCK
T2 construct: gene MYLK3

MLK1 = tested on: T3, MLK1
T3 construct: gene MAP3K9

MLK2 = tested on: MLK2
MLK3 = tested on: MLK3
MRCKA = tested on: MRCKA
MRCKB = tested on: T4, MRCKB
T4 construct: gene CDC42BPB
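Further: KINOMEscan kinase panel screen.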

SMILES	%Inh (MINK) [%]	%Inh (MKK7) [%]	%Inh (MKNK1) [%]	%Inh (MKNK2) [%]	%Inh (MLCK) [%]	%Inh (MLK1) [%]	%Inh (MLK2) [%]	%Inh (MLK3) [%]	%Inh (MRCKA) [%]	%Inh (MRCKB) [%]
CNc1nc(-c2ccc3c(N)n[nH]c3c2)cc(N2C[C@@H](C(=O)NC3CCCCC3)OC[C@H]2C)n1 [GSK2375584]	11	0	10	0	0	0	23	20	4	0
Cc1c(Cn2c3ccccc3n3c(=O)cc(N4CCOCC4)nc23)cccc1C(F)(F)F [GSK2306394]	0	0	0	6	0	0	2	0	0	0
CCCCc1nn2ncccc2c1-c1ccnc(NC2CC2)n1 [GW684374]	7	0	0	0	0	0	0	0	0	0
CCn1c(-c2c(N)noc2C)nc2cnccc21 [SB-737856]	0	0	0	12	0	0	0	1	8	1
COc1ccc(CSc2nnc(-c3ccc4nccn4c3)o2)cc1C(F)(F)F	12	0	0	0	2	0	4	3	3	20
Cn1cncc1C(=O)NC1CCN(c2ccnc(Nc3ccc(F)cc3)n2)C1 (centres unmarked) [GSK1379717]	0	10	0	5	0	0	0	0	2	0
Cc1ccccc1Cn1ccn2c(=O)cc(N3CCOCC3)nc12 [GSK2269905]	0	0	0	10	0	0	17	3	0	0
CSc1ccc(-c2nc3n(c2-c2ccncc2)CCC3)cc1 [SKF-105561]	15	1	0	20	0	0	0	0	0	0
Cc1nccc(-c2c(-c3ccc(F)cc3)ncn2CCCN2CCOCC2)n1.Cl [SB-282975]	18	0	11	1	0	0	22	25	23	0
Cc1ccccc1-c1cc(-c2c[nH]nc2-c2ccccn2)ccn1 [GW680061]	31	0	9	0	0	0	2	0	0	0
O=C(Nc1n[nH]c2nc(-c3ccco3)c(Br)cc12)C1CCN(Cc2ccccc2)C1.O=C(O)[C@H](O)[C@@H](O)C(=O)O (centres unmarked) [SB-742034]	15	0	0	27	25	8	20	9	0	0
Cc1ccc(NC(=O)c2ccc(Cl)cc2)cc1-c1ccc(C(=O)Nc2ccncc2)cc1 [GSK1398467]	0	0	0	12	0	0	9	15	9	3
CNCc1ccc2nc(NC(=O)c3ccc(C(C)(C)C)cc3)cn2c1	53	8	17	10	14	8	0	6	6	14
O=C1NC(=O)C(c2ccc(Cl)cc2)=C1Nc1cccc(Cl)c1 [SB-317651]	0	0	14	56	0	0	0	1	0	0
CC(=O)c1c(C)c2cnc(Nc3ccc(N4CCNCC4)cn3)nc2n(C2CCCC2)c1=O	0	0	0	0	8	0	0	0	0	35
COc1ccc(Nc2nccc(N3CCC(NC(=O)C(C)c4ccc(Cl)cc4)CC3)n2)cc1 (centres unmarked) [GSK1379812]	51	0	36	5	0	0	0	52	20	0
O=C1NC(=O)C(c2ccc(Cl)cc2)=C1Nc1ccc(O)cc1 [SB-340867]	11	0	0	0	0	0	0	4	8	0
